PubChem BioAssay (Tox21)
Where “and” joins values, the source holds several entries; their conditions need not be identical. Identical values can stand only once. Inconclusive results are not listed. Where a structure was tested more than once in an assay, its records may differ in their call. Calls of active or inactive are those of the source. Unless noted, calls follow the shape of the dose curve; as a rule, active = well fitted curve in the direction sought with a large enough effect in the repeat runs; inconclusive = weak or mixed curves; inactive = no such curve, though single readings can be large; an effect the other way counts as inactive or inconclusive.

Assays:
[1] = A CellTox Green Cytotoxicity Assay to monitor cytotoxicity in HEK293 cells - 32 hour (AID 1224881); also: nearly all actives have a fitted effect of over 40% in size; also: potency is read from the fitted curve at half-maximal effect
Method in brief: (§1)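 Read-out: fluorescence of a cell-impermeant cyanine dye staining DNA of dead cells, proportional to cytotoxicity. HEK293, 600 cells/well with reagent, compound (23 nL DMSO) added after 5 h; reads at 0, 8, 16, 24, 32, 40 h.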

[2] = A CellTox Green Cytotoxicity Assay to monitor cytotoxicity in HepG2 cells - 0 hour (AID 1224882); also: nearly all actives have a fitted effect of over 35% in size
Method in brief: (§2)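 HepG2, 600 cells/well premixed w/ CellTox Green; 5 h settle, 37 C/5% CO2; pintool cpd add (DMSO); 37 C, 40 h; fluorescence read at 0, 8, 16, 24, 32, 40 h.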

[3] = A CellTox Green Cytotoxicity Assay to monitor cytotoxicity in HepG2 cells - 32 hour (AID 1224883); also: nearly all actives have a fitted effect of over 50% in size; also: potency is read from the fitted curve at half-maximal effect
Method in brief: as §2

[4] = qHTS RealTime-Glo MT Cell Viability Assay in HepG2 cells - 16 hour (AID 1224885); also: nearly all actives have a fitted effect of over 50% in size
Method in brief: (§3)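 HepG2 cells were seeded at 600 cells/well together with NanoLuc luciferase and a cell-permeant prosubstrate, preincubated 5 h at 37 C/5% CO2, then pin-dosed with compounds in DMSO. Nonlytic luminescence from viable cells was read at each time point.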

[5] = qHTS RealTime-Glo MT Cell Viability Assay in HEK293 cells - 24 hour (AID 1224886); also: nearly all actives have a fitted effect of over 50% in size; also: potency is read from the fitted curve at half-maximal effect
Method in brief: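 HEK293 cells were seeded at 600 cells/well together with NanoLuc luciferase and cell-permeant prosubstrate, preincubated 5 h at 37 C/5% CO2, then given compound in DMSO by pintool. Luminescence from viable-cell prosubstrate reduction was read repeatedly over 40 h.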

[6] = qHTS RealTime-Glo MT Cell Viability Assay in HEK293 cells - 8 hour (AID 1224887); also: nearly all actives have a fitted effect of over 50% in size; also: potency is read from the fitted curve at half-maximal effect
Method in brief: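 Luminescence readout at each listed time point; HEK293, 600 cells/well, RealTime-Glo MT reagent added with cells; compounds pinned (23 nL in DMSO) after 5 h at 37 C; continuous culture at 37 C.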

[7] = A CellTox Green Cytotoxicity Assay to monitor cytotoxicity in HEK293 cells - 16 hour (AID 1224888); also: nearly all actives have a fitted effect of over 35% in size
Method in brief: as §1

[8] = qHTS RealTime-Glo MT Cell Viability Assay in HepG2 cells - 0 hour (AID 1224889); also: nearly all actives have a fitted effect of over 50% in size; also: potency is read from the fitted curve at half-maximal effect
Method in brief: as §3

[9] = A CellTox Green Cytotoxicity Assay to monitor cytotoxicity in HepG2 cells - 8 hour (AID 1224890); also: nearly all actives have a fitted effect of over 45% in size
Method in brief: as §2

[10] = qHTS assay to identify small molecule antagonists of the estrogen receptor alpha (ER-alpha) signaling pathway using the BG1 cell line in the presence of 0.1 nM 17-beta-estradiol - cell viability counter screen (AID 1259241); also: nearly all actives have a fitted effect of over 40% in size
Method in brief: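 The cell line endogenously expresses full-length ER-alpha and carries four EREs driving luciferase. Cells are cultured 5 days hormone-free, treated 22 hr with compounds and 0.1 nM estradiol, then viability is read by fluorescence.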

[11] = qHTS assay to identify small molecule antagonists of the androgen receptor (AR) signaling pathway using the MDA cell line in the presence of 0.5 nM R1881 - cell viability counter screen (AID 1259242); also: nearly all actives have a fitted effect of over 45% in size
Method in brief: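 Live-cell protease fluorescence, CellTiter-Fluor, 30 min at 37C. Cells: MDA-kb2, 3,000/well, preincubated 5 hr. Compounds plus 0.5 nM R1881 final, 16 hr, 37C, 0% CO2.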

[12] = qHTS assay to identify small molecule phospholipidosis (PLD) inducers (AID 1259344; active = well fitted curve in the direction sought with a large enough effect; an effect the other way counts as inactive or inconclusive)
Method in brief: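 Phospholipid accumulation was scored by imaging: fixed, Hoechst-counterstained HepG2 cells stained with LipidTOX Red after 24 h compound exposure at 37 C. Read-outs were pit count and pit intensity per well or per cell, with amiodarone and DMSO controls.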

[13] = qHTS assay to identify small molecule HDAC inhibitors (AID 1259364);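 also: wild-type HCT-116 cells with endogenous class I/II HDAC activity; top concentration of the series differs between compounds; nearly all actives have a fitted effect of over 45% in size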
Method in brief: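 HCT-116 (wild type), 1,500 cells/well, overnight; compound 2 hr 37C 5% CO2; HDAC-Glo I/II reagent 30 min RT; luminescence readout.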

[14] = qHTS assay to identify small molecule agonists of the sonic hedgehog signaling (Shh) pathway - cell viability counter screen (AID 1259366); also: nearly all actives have a fitted effect of over 50% in size
Method in brief: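 Viability measured fluorometrically (CellTiter-Fluor, 1hr, 37C) in 3T3 Gli1-Luc reporter cells after 23hr compound exposure within a 24hr incubation at 37C/5% CO2.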

[15] = qHTS assay to identify small molecule antagonists of the sonic hedgehog signaling (Shh) pathway - cell viability counter screen (AID 1259367); also: nearly all actives have a fitted effect of over 55% in size
Method in brief: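 Viability was read by CellTiter-Fluor fluorescence in the same wells, reagent added 23 hr into compound treatment and incubated 1 hr at 37C. The 3T3 Gli1-Luc reporter cells (2,000/well) received conditioned medium after compound and ran 24 hr.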

[16] = qHTS assay to identify small molecule agonists of the sonic hedgehog signaling (Shh) pathway (AID 1259368; calls by dose curve;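 also: NIH/3T3-derived 3T3Gli1-Luc cells carrying a stable Gli1-driven firefly luciferase reporter; series mostly up to about 92 µM; nearly all actives have a fitted effect of over 15% in size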)
Method in brief: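 Read-out: firefly luciferase luminescence from a Gli1 response element reporter stably integrated in NIH/3T3-derived 3T3Gli1-Luc cells, measured 30 min at room temperature after reagent addition. Compound exposure lasted 24 hr at 37 C, 5% CO2.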

[17] = molecular target: Estrogen receptor (Homo sapiens) (UniProt P03372); experiment: qHTS assay to identify small molecule antagonists of the estrogen receptor alpha (ER-alpha) signaling pathway using the BG1 cell line in the presence of 0.1 nM 17-beta-estradiol (AID 1259244); also: nearly all actives have a fitted effect of over 50% in size
Estrogen receptor (Homo sapiens), sequence (P03372 whole entry, looked up): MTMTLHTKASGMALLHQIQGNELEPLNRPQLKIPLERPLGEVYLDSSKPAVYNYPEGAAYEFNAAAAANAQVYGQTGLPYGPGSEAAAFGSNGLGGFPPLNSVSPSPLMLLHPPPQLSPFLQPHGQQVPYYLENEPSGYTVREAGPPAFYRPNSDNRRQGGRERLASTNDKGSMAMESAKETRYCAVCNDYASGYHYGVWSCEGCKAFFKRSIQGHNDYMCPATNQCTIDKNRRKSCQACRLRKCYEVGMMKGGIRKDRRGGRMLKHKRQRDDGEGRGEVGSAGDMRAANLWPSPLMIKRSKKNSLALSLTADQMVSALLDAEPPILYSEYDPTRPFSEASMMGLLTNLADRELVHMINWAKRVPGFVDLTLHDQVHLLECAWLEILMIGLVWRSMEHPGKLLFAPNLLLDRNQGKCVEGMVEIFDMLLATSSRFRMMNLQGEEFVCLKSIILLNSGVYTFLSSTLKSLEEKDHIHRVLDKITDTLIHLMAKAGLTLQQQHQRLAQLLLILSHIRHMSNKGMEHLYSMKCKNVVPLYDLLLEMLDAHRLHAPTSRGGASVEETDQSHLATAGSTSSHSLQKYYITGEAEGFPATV
Method in brief: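 Luminescence after ONE-Glo (30 min, room temperature) measured ERE-luciferase activity in VM7Luc4E2 cells treated 22 h with compound and 0.1 nM final 17beta-estradiol as stimulator.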

[18] = qHTS assay to identify small molecule HDAC inhibitors - cell viability counter screen (AID 1259365)
Method in brief: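 Viability readout: CellTiter-Glo luminescence. Wild-type HCT-116 cells, 2hr compound treatment following overnight attachment at 37 C.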

Measured: Potency

O=c1n(CCCN2CCN(c3cccc(Cl)c3)CC2)nc2ccccn12
active: [5] 13.8 µM and 16.9 µM | [6] 11 µM and 10.7 µM
49 µM (active) and inactive: [8]
not listed: [17] | [18]
inactive: all other assays above

COc1ccc([C@@H]2CC(=O)c3c(O)cc(O[C@@H]4O[C@H](CO[C@@H]5O[C@@H](C)[C@H](O)[C@@H](O)[C@H]5O)[C@@H](O)[C@H](O)[C@H]4O)cc3O2)cc1OC
not listed: [12]
inactive: all other assays above

CN=C(NC#N)NCCSCc1nc[nH]c1C
inactive: all assays above

OC[C@H]1O[C@@H](Oc2ccc(O)cc2)[C@H](O)[C@@H](O)[C@@H]1O
inactive: all assays above

Cc1ccc(C)c(S(=O)(=O)O)c1
not listed: [12] | [15] | [17]
inactive: all other assays above

CCCCCNCCCCC
not listed: [12] | [17] | [18]
inactive: all other assays above

CCCCCCCCCCCCCC(=O)O
not listed: [12] | [15]
inactive: all other assays above

CC(=O)C(C)C
not listed: [12] | [15]
inactive: all other assays above

CCOC(=O)c1ccc(O)cc1
inactive: all assays above

C=CC(=O)NCOCCCC
not listed: [12] | [18]
inactive: all other assays above

CC[N+](CC)(CC(=O)Nc1c(C)cccc1C)Cc1ccccc1
not listed: [17]
inactive: all other assays above

COc1c2ccoc2cc2oc(=O)ccc12
not listed: [12] | [15] | [18]
inactive: all other assays above

Cc1ccc([N+](=O)[O-])cc1N
not listed: [12]
inactive: all other assays above

CN1Cc2c(N)cccc2C(c2ccccc2)C1 (stereo not given)
not listed: [17] | [18]
inactive: all other assays above

CCc1cccc(O)c1
not listed: [12] | [15]
inactive: all other assays above

CC1=CC(=O)CC(C)(C)C1
40 µM (active) and inactive: [1]
25.3 µM (active) and inactive: [3]
not listed: [10] | [12] | [17] | [18]
inactive: all other assays above
